Experimental data reported in PubChem BioAssay (EPA / NIEHS).
Active and inactive are the calls of the source. The calls were made as follows: active = hit-call score of the fitted dose curve at least 0.9, where 1 is the maximum; inactive = score below 0.9.

How the values were obtained:
[1] = read-out: Monokine induced gamma interferon (MIG), CXCL9 (gene 4283); experiment: BSK_3C_MIG: BioMAP Diversity Plus: 3C Assay for Monokine induced gamma interferon (MIG) Biomarker Activity (AID 2283021); conditions: primary human endothelial cells (HUVEC); actives raise or lower the signal
Procedure, shortened: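 ELISA-measured MIG in dosed HUVEC 3C cultures at 24 h, analysed by bidirectional fitting with DMSO defining baseline activity.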

[2] = BSK_3C_SRB: Viability Assessment in the BioMAP Diversity Plus: 3C Assay (AID 2283023); conditions: primary human endothelial cells (HUVEC);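 also: fitted both ways against DMSO so a hit may be signal rise or drop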
Procedure, shortened: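 Human umbilical vein endothelial cells in the 3C system, treated 24 h. Total protein measured by 0.1% sulforhodamine B staining after 10% TCA fixation, read at 560 nm; bidirectional fit versus DMSO.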

[3] = BSK_3C_Vis: BioMAP Diversity Plus: 3C Assay for Morphology Visualization (AID 2283025); conditions: primary human endothelial cells (HUVEC);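 also: fitted both ways so gain or loss versus DMSO counts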;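 as to AC50: light microscopy image of cell morphology used as background control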
Procedure, shortened: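 Light-microscopy morphology readout, 24 h exposure, human primary umbilical vein endothelium; analysed relative to DMSO with bidirectional fitting.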

[4] = read-out: Pselectin, SELP (gene 6403); experiment: BSK_4H_Pselectin: BioMAP Diversity Plus: 4H Assay for Pselectin Biomarker Activity (AID 2283026); conditions: primary human endothelial cells (HUVEC); actives raise or lower the signal
Procedure, shortened: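 Bidirectional fits against DMSO gave the endpoint. Cells: primary human umbilical vein endothelium, chemical-treated for 24 h before ELISA detection of P-selectin.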

[5] = BSK_4H_SRB: Viability Assessment in the BioMAP Diversity Plus: 4H Assay (AID 2283027); conditions: primary human endothelial cells (HUVEC);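 also: cells exposed to compound for 24 h before staining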;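 as to AC50: curves fitted both ways versus DMSO so AC50 may be loss or gain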
Procedure, shortened: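 HUVEC, 24 h post-dose; 10% TCA fix, 0.1% SRB stain, A560 nm. Total protein = overt cytotoxicity, parallel to biomarker read. Bidirectional fit vs DMSO baseline.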

[6] = BSK_BE3C_SRB: Viability Assessment in the BioMAP Diversity Plus: BE3C Assay (AID 2283028); conditions: primary human bronchial epithelial cells
Procedure, shortened: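 Human bronchial epithelial primary cells in confluent culture, 24 h after chemical dosing; total protein by 0.1% SRB staining after 10% TCA fixation, read at 560 nm. Bidirectional fitting versus DMSO baseline.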

[7] = read-out: Thrombomodulin, THBD (gene 7056); experiment: BSK_3C_Thrombomodulin: BioMAP Diversity Plus: 3C Assay for Thrombomodulin Biomarker Activity (AID 2283029); conditions: primary human endothelial cells (HUVEC); actives raise or lower the signal
Procedure, shortened: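 In a multiplexed primary-cell system, human umbilical vein endothelium received chemical and was assayed 24 h later for thrombomodulin by ELISA. Parallel cultures were SRB-stained (0.1% SRB after 10% TCA fixation, read at 560 nm) to flag cytotoxicity.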

[8] = read-out: Urokinase-type plasminogen activator receptor (uPAR), PLAUR (gene 5329); experiment: BSK_4H_uPAR: BioMAP Diversity Plus: 4H Assay for Urokinase-type plasminogen activator receptor (uPAR) Biomarker Activity (AID 2283030); conditions: primary human endothelial cells (HUVEC); actives raise or lower the signal
Procedure, shortened: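 Human umbilical vein endothelial cells in the 4H system, 24 h after chemical dosing. Cell-surface uPAR measured by ELISA, fitted in both directions versus DMSO; cytotoxicity checked by SRB total protein in parallel cultures.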

[9] = read-out: Vascular endothelial growth factor receptor 2 (Homo sapiens) (UniProt P35968); experiment: BSK_4H_VEGFRII: BioMAP Diversity Plus: 4H Assay for Vascular endothelial growth factor receptor 2 (VEGFR2) Biomarker Activity (AID 2283031); conditions: primary human endothelial cells (HUVEC); actives raise or lower the signal
Procedure, shortened: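 Primary human umbilical vein endothelial cells (4H system), 24 h exposure; cell-surface VEGFR2 measured by ELISA. Bidirectional fitting versus DMSO; cytotoxicity checked in parallel by SRB total-protein staining.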

[10] = read-out: Human Leukocyte Antigen - DR isotype (HLADR), HLA-DRA (gene 3122); experiment: BSK_BE3C_HLADR: BioMAP Diversity Plus: BE3C Assay for Human Leukocyte Antigen - DR isotype (HLADR) Biomarker Activity (AID 2283032); conditions: primary human bronchial epithelial cells; actives raise or lower the signal
Procedure, shortened: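 BioMAP BE3C format: human bronchial epithelium, 24 h compound treatment, ELISA detection of HLA-DR, with bidirectional analysis relative to DMSO.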

[11] = read-out: Interferon-gamma inducible Protein 10 (IP10), CXCL10 (gene 3627); experiment: BSK_BE3C_IP10: BioMAP Diversity Plus: BE3C Assay for Interferon-gamma inducible Protein 10 (IP10) Biomarker Activity (AID 2283034); conditions: primary human bronchial epithelial cells; actives raise or lower the signal
Procedure, shortened: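 BE3C cells (human bronchial epithelial, primary); 24 h exposure; ELISA for IP-10; DMSO-referenced bidirectional fit.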

[12] = read-out: Monokine induced gamma interferon (MIG), CXCL9 (gene 4283); experiment: BSK_BE3C_MIG: BioMAP Diversity Plus: BE3C Assay for Monokine induced gamma interferon (MIG) Biomarker Activity (AID 2283035); conditions: primary human bronchial epithelial cells; actives raise or lower the signal
Procedure, shortened: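 Dose cells (human primary bronchial epithelial), incubate 24 h, quantify MIG by ELISA, then fit concentration–response in both directions relative to DMSO control.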

[13] = read-out: Transforming growth factor beta 1 (TGFb1), TGFB1 (gene 7040); experiment: BSK_BE3C_TGFb1: BioMAP Diversity Plus: BE3C Assay for Transforming growth factor beta 1 (TGFb1) Biomarker Activity (AID 2283036); conditions: primary human bronchial epithelial cells; actives raise or lower the signal
Procedure, shortened: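 TGF-b1 measured via ELISA, 24 h after chemical dosing of human bronchial epithelial cells (BE3C). Overt cytotoxicity assessed in parallel by SRB (0.1%, TCA-fixed, 560 nm); analysis bidirectional relative to DMSO.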

[14] = read-out: Plasminogen activator inhibitor-1 (PAI1), SERPINE1 (gene 5054); experiment: BSK_BE3C_PAI1: BioMAP Diversity Plus: BE3C Assay for Plasminogen activator inhibitor-1 (PAI1) Biomarker Activity (AID 2283037); conditions: primary human bronchial epithelial cells; actives raise or lower the signal
Procedure, shortened: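 In this multiplexed primary-cell system, bronchial epithelial cells receive test chemical and are sampled at 24 h. PAI-1 is read by ELISA, with DMSO serving as negative control for bidirectional fitting.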

[15] = read-out: urokinase plasminogen activator (uPA), PLAU (gene 5328); experiment: BSK_BE3C_uPA: BioMAP Diversity Plus: BE3C Assay for urokinase plasminogen activator (uPA) Biomarker Activity (AID 2283038); conditions: primary human bronchial epithelial cells; actives raise or lower the signal;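 also: uPA protein level quantified by ELISA in cell cultures; uPA read one day after compound addition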
Procedure, shortened: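 Primary human bronchial epithelial cells, uPA measured by ELISA 24 h after dosing. Bidirectional change relative to DMSO; cytotoxicity checked in parallel cultures by sulforhodamine B total-protein staining.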

[16] = read-out: Urokinase-type plasminogen activator receptor (uPAR), PLAUR (gene 5329); experiment: BSK_BE3C_uPAR: BioMAP Diversity Plus: BE3C Assay for Urokinase-type plasminogen activator receptor (uPAR) Biomarker Activity (AID 2283039); conditions: primary human bronchial epithelial cells; actives raise or lower the signal
Procedure, shortened: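 Chemically treated human bronchial epithelial cells (lung primary) are assayed for uPAR by ELISA after 24 h, with data fitted in both directions using DMSO as negative control.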

[17] = read-out: Interleukin-6 (IL6), IL6 (gene 3569); experiment: BSK_CASM3C_IL6: BioMAP Diversity Plus: CASM3C Assay for Interleukin-6 (IL6) Biomarker Activity for (AID 2283040); conditions: primary human coronary artery smooth muscle cells; actives raise or lower the signal
[18] = read-out: Vascular cell adhesion molecule 1 (VCAM1), VCAM1 (gene 7412); experiment: BSK_4H_VCAM1: BioMAP Diversity Plus: 4H Assay for Vascular cell adhesion molecule 1 (VCAM1) Biomarker Activity (AID 2283033); conditions: primary human endothelial cells (HUVEC); actives raise or lower the signal;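 also: cell-surface VCAM-1 protein measured by ELISA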
Procedure, shortened: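 In this human endothelial (HUVEC) system, biomarker ELISA was run 24 h after compound addition, and total protein in parallel wells was assessed by SRB at 560 nm; DMSO served as negative control.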

[19] = read-out: Matrix Metallopeptidase 1 (MMP1), MMP1 (gene 4312); experiment: BSK_BE3C_MMP1: BioMAP Diversity Plus: BE3C Assay for Matrix Metallopeptidase 1 (MMP1) Biomarker Activity (AID 2283024); conditions: primary human bronchial epithelial cells; actives raise or lower the signal
Procedure, shortened: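 In this multiplexed primary-cell system, human bronchial epithelium received chemicals for 24 h before an ELISA for MMP1. Values reflect bidirectional fits normalised to the DMSO baseline.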

Measured: AC50

O=P(O)(O)CCCl
not listed: [18] | [19]
inactive: all other assays above

CCCN(CC)CC1COC2(CCC(C(C)(C)C)CC2)O1 (configuration not stated)
active: [16] 1.77 µM
not listed: [15] | [19]
inactive: all other assays above

CN=C=S
not listed: [18] | [19]
inactive: all other assays above

O=C1C2CC=CCC2C(=O)N1SC(Cl)(Cl)Cl (configuration not stated)
active: [3] 39 µM | [4] 23.9 µM | [10] 12.3 µM | [11] 11.9 µM | [12] 13.5 µM | [13] 12.7 µM | [14] 12.4 µM | [17] 30.9 µM
not listed: [15] | [19]
inactive: all other assays above

Cc1nc(N(C)C)nc(OC(=O)N(C)C)c1C
not listed: [18] | [19]
inactive: all other assays above

C=CCOC(=O)C(C)(C)OC(=O)c1cc(-n2c(=O)cc(C(F)(F)F)n(C)c2=O)ccc1Cl
active: [8] 6.97 µM
not listed: [15] | [18]
inactive: all other assays above

CC(C)C1(C)N=C(c2ncccc2C(=O)O)NC1=O (configuration not stated)
active: [5] 0.454 µM
not listed: [18]
inactive: all other assays above

Cc1cc(C)nc(Nc2ccccc2)n1
not listed: [18] | [19]
inactive: all other assays above
